Screening results (PubChem)
Cav3 T inh: Cav3.2 calcium influx blockers – cell-based, Fluo-4 calcium fluorescence, FDSS, MLSMR library, primary screen. Voltage-dependent T-type calcium channel subunit alpha-1H (Homo sapiens), O95180. Cav3.2-expressing cells; stronger effect = lower value. B-score at 10 µM. hit rate 4% among 100,000. AID 449739, 2010;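 active means single-dose well whose peak fluorescence ratio is a statistical outlier from its plate by either plate-standardised score or position-corrected B-score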
PostGolgi yeast: phenotypic screen on post-Golgi transport, primary screen. post-Golgi transport phenotypic cell assay. inhibition, % at 10 µM. hit rate 0.9% among 98,000. AID 739, 2007;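 further: yeast cells grown in 1536-well plates; yeast grown about 18 h at 30C before absorbance read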
PLAP activator: PLAP enzyme activators, biochemical, luminescence, HTS; Alkaline phosphatase, placental type (Homo sapiens), P05187; purified PLAP enzyme, luminescent substrate read-out; stronger effect = higher value; activation fold at 20 µM; hit rate 1.2% among 96,000; in the data active means activation fold above about 2
Target sequence (P05187 whole entry, looked up): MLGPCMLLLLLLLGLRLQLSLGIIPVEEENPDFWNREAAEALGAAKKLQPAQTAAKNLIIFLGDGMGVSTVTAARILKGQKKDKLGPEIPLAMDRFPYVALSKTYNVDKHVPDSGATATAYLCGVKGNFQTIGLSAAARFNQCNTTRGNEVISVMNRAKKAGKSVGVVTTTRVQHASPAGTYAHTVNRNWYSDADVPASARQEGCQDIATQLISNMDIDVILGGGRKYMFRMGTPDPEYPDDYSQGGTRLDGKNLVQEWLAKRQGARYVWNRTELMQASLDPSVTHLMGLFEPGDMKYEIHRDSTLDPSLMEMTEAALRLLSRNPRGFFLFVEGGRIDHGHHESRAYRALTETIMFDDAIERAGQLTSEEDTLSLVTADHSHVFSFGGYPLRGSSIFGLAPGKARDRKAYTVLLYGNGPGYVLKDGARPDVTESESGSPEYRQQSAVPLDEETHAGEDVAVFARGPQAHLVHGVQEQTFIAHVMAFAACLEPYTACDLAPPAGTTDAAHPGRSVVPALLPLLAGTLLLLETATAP
PostGolgi ctrl: growth inhibition of yeast control strain, primary screen, counter-screen for post-Golgi transport modulator project; efflux-deficient yeast background strain, growth absorbance A615, 16 h; hit rate 5% among 98,000; inhibition, % at 10 µM; AID 738, 2007
D1 mod: D1 CRE-luciferase signal change, two-sided – cell-based, HEK293 D1, dopamine EC30, D1 allosteric modulator project, primary screen | D(1A) dopamine receptor (Homo sapiens), P21728 | dopamine EC30 potentiation; actives deviate in either direction | B-score at 10 µM | hit rate 5.9% among 58,000 | AID 641, 2007;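 active means luminescence count or its row- and column-corrected plate score outside the 99.7% band of the plate's sample wells, on either side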
hDAT+cocaine: changed hDAT dopamine uptake under cocaine IC80, either direction, primary screen, cocaine antagonist project, cell-based, LLC-PK1 hDAT, [14C]-dopamine uptake, MLSMR. Sodium-dependent dopamine transporter (Homo sapiens), Q01959. LLC-PK1 hDAT cells, [14C]-dopamine uptake with cocaine IC80; actives deviate in either direction. B-score at 10 µM. hit rate 1.3% among 110,000;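 active means Z score or B-score, a plate-position-corrected score, falls beyond the plate's 99.7% confidence bounds, in either direction; inactive means both scores lie inside the 99.7% bounds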;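 further: scored against the spread of the other compound wells on the same plate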
D1 mod confirm: D1 receptor positive allosteric modulators, retest, confirmation, cell-based, HEK293 D1, CRE-luciferase, duplicate. shares compounds with D1 mod. dopamine EC30 potentiation; stronger effect = higher value. luminescence at 10 µM. hit rate 88% among 2,200. AID 642, 2007;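 active means luminescence in either of two replicates above the same-plate mean plus 3 SD of the low-dose dopamine control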
D1 ag no DA: D1 receptor agonism without dopamine, confirmation, mechanism study for D1 allosteric modulator project, cell-based, HEK293 D1, CRE-luciferase, secondary assay 1 | shares compounds with D1 mod | luminescence, no dopamine; stronger effect = higher value | luminescence at 10 µM | hit rate 0.8% among 1,900; in the data active means luminescence above about 3900
Isoprot counter: isoproterenol response counter-screen activity for D1 modulators; calls only at 10 µM; shares compounds with D1 mod; HEK293 D1 CRE-luciferase, isoproterenol EC30 counter-screen; hit rate 63% among 2,200; AID 647;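 active means luminescence in either replicate above plate mean of wells with a partly effective reference agonist dose plus 3 SD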;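 further: isoproterenol raises cAMP through native beta-adrenoceptor Gs so signal bypasses D1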
Numbers without * were called inactive; i = inactive; . = no result given; + = active, no number. In the library only some 12% were active in any assay of this set; here they are far more common. Unless noted, no stated cut-off is given here; in the data, active means inhibition above about 30%; inactive means the rest.

SMILES | Cav3 T inh | PostGolgi yeast | PLAP activator | PostGolgi ctrl | D1 mod | hDAT+cocaine | D1 mod confirm | D1 ag no DA | Isoprot counter
CC1(C)Cc2c(C#N)c(SCCC#N)nc(N3CCOCC3)c2CS1 | -3.9* | 13 | 1.5 | 9 | 5.5* | 1.6 | 12904* | 1588 | +
O=C(CSc1nc2ccccc2s1)NC(=O)NCc1ccco1 | . | -5 | . | -1 | 5.9* | -0.18 | 8872* | 1760 | i
Cc1ccnc(SCCn2c(N3CCN(C)CC3)nc3c2c(=O)[nH]c(=O)n3C)n1 | . | . | 1.3 | . | 0.89 | . | . | . | .
Cc1cc2c(c(N)n1)c(=O)oc1ccccc12 | -0.4 | 2 | 0.9 | 6 | 22* | -0.046 | 19088* | . | +
CCN(CC)C(c1ccc(C)cc1)c1nnnn1C1CCCCC1 (stereo not drawn) | -2.1 | -9 | 1.5 | 16 | -0.37 | 0.035 | . | . | .
CC(C)(C)NC(=O)c1cccc(NC(=O)c2cccc(O)c2)c1 | 0.85 | -10 | 0.9 | 2 | . | 0.85 | . | . | .
CC(C)C1Cc2c(C#N)c(N)sc(=S)c2CO1 (stereo not drawn) | -2.6 | 2 | 1.3 | 0 | 10* | -1.8 | 21832* | 1584 | +
CCOc1ccc(C(=S)N2CCOCC2)cc1OCC | 0.055 | -1 | 0.9 | 17 | . | 1 | . | . | .
COCCCNC(=O)C(C#N)c1nc2ccccc2nc1N1CCCC1 (stereo not drawn) | -5.6* | 2 | . | 2 | 12* | 0.066 | 18008* | 1688 | +
Cc1ccccc1N1CCN(c2ncnc3scc(-c4cccs4)c23)CC1 | . | -8 | 1 | 21 | . | 1.5 | . | . | .
COc1ccc(-c2noc(-c3ccco3)n2)cc1OC | 0.36 | -3 | 0.9 | 21 | 5.2* | 1 | 18728* | 1452 | i
Cc1c(NC(=O)NCCN2C(=O)C3C4C=CC(C4)C3C2=O)c(=O)n(-c2ccccc2)n1C (stereo not drawn) | 0.7 | -22 | 1.3 | 1 | . | -0.2 | . | . | .
CCC(CC)C(=O)OCC(=O)Nc1ccc(S(=O)(=O)N2CCOCC2)cc1OC | 0.62 | 2 | 1.5 | -1 | . | -0.062 | . | . | .
COCCN(C(=O)CCC(=O)Nc1ccccn1)C(C(=O)NC1CCCC1)c1ccc(OC)cc1 (stereo not drawn) | 0.015 | -8 | . | 1 | . | -0.069 | . | . | .
COc1ccc(-c2nc(C(N)=O)c3[nH]c(=O)n(-c4cccc(C)c4)c3n2)c(OC)c1 | -0.57 | 0 | 1.8 | 9 | 7.7* | -0.79 | 10376* | 1548 | +
Cc1ccc2c(c1)cc1c(=O)[nH]ncn12 | . | -1 | 0.9 | 7 | . | . | . | . | .
CCOC(=O)c1ccc(CSc2nnc(N)s2)cc1 | -0.47 | 20 | 0.8 | 2 | 3.7* | 0.68 | 10844* | . | +
CCNc1nc(SCc2ccccc2)nc(N2CCOCC2)n1 | -4.9* | 15 | 0.8 | 14 | 23* | 0.0025 | 17404* | . | +
c1ccc(-c2csc(Nc3cccnc3)n2)nc1 | -0.19 | -6 | 1.2 | -1 | 0.58 | 0.46 | . | . | .
COCCN1CN(S(=O)(=O)c2ccccc2)c2nc3ccccc3nc21 | -0.32 | 5 | 1.2 | 7 | 6.6* | -0.84 | 9164* | 1496 | +
Cc1ccc(Cn2cccc2C2=NC(C)CO2)cc1 (stereo not drawn) | -0.44 | 20 | 0.9 | 14 | . | 0.43 | . | . | .
CCCCn1c(NC(=O)CC)c(C#N)c2nc3ccccc3nc21 | 0.27 | 9 | 1 | 8 | 7.2* | 0.28 | 14868* | 1560 | +
NC1=NC(c2cn(-c3ccccc3)nc2-c2cccs2)n2c(nc3ccccc32)N1 (stereo not drawn) | . | 22 | 1.8 | 9 | 4.3* | . | 7380* | 1336 | i
Cc1cc(SCC#N)n2nc(C)c(-c3ccccc3)c2n1 | 0.8 | 16 | 1.3 | 15 | 14* | -1.5 | 14516* | 1608 | +
O=C(O)CCn1cnc2ccccc2c1=O | -0.02 | -4 | 1 | 8 | -0.091 | -0.38 | . | . | .
SMILES | Cav3 T inh | PostGolgi yeast | PLAP activator | PostGolgi ctrl | D1 mod | hDAT+cocaine | D1 mod confirm | D1 ag no DA | Isoprot counter
NS(=O)(=O)c1ccc(NC(=O)COC(=O)CCNC(=O)NC23CC4CC(CC(C4)C2)C3)cc1 | -0.16 | -1 | 1.4 | 8 | 1.6 | -0.057 | . | . | .
Cc1cccc(-c2nnc3n2N=C(c2ccccc2Br)CS3)c1 | -2.7 | 5 | 1 | 29 | 8.1* | 0.83 | 17404* | 1544 | +
CCOC(=O)CSc1nc(CC)nc2ccccc12 | 0.35 | 0 | 0.9 | 4 | 0.74 | 0.52 | . | . | .
Clc1ccc2noc(-c3ccccc3)c2c1 | -2.6 | 18 | 1.3 | 3 | . | 0.0095 | . | . | .
O=S(=O)(c1ccccc1)c1nc(-c2cccs2)oc1NCC1CCCO1 (stereo not drawn) | -2.9 | -4 | 1.2 | 8 | 0.65 | 0.18 | . | . | .
COc1ccc(C(=O)CSc2ncn[nH]2)cc1OC | -0.58 | 1 | 2.1* | 24 | 18* | 0.6 | 17148* | 1644 | +
CCOc1ccc(-c2noc(-c3ccncc3)n2)cc1OCC | 0.54 | 23 | 1.4 | 4 | 11* | 1 | . | 1596 | +
CCOC(=O)c1ccc(NC(=S)Nc2ccc(Br)cc2N)cc1 | -2.2 | . | . | . | . | 0.66 | . | . | .
CCOC(=O)c1[nH]c2ccc(OC)cc2c1NC(=O)CN1CCSCC1 | 0.64 | 7 | 1.2 | 10 | 2.3* | 0.34 | 6220* | 1352 | +
CCOC(=O)/C=C1\SCC(=O)N1CC(O)CN1C(=O)CS/C1=C\C(=O)OCC | 1.3 | 4 | 1 | -1 | -0.04 | -0.34 | . | . | .
CS(=O)(=O)c1sc2nc(-c3cccs3)cc(-c3ccccc3)c2c1N | -1.5 | 0 | 1.3 | 6 | 5.1* | 0.15 | 15760* | 1468 | i
COc1ccc(-c2csc3nc(C)n(-n4cccc4)c(=O)c23)cc1OC | -0.58 | 9 | 1.2 | -4 | 4.9* | 0.84 | 6784* | 1784 | i
